This is an account of results in PubChem BioAssay (EPA / NIEHS).

Results filed as inconclusive are left out. Activity calls are given as the source filed them. Rule for the calls: active = hit-call score of the fitted dose curve at least 0.9, where 1 is the maximum; inconclusive = response in the unintended direction; inactive = score below 0.9.

The experiment is described as follows: ATG_M_06_TRANS: Attagene TRANS-FACTORIAL HepG2 Assay for M06 Transcription Factor (Internal Marker) (AID 2282983). The following applies: HepG2 Attagene TRANS M06 internal marker reporter. As to the method: ATG_TRANS is a cell-based, multiplexed-readout assay that uses HepG2, a human liver cell line, with measurements taken at 24 hours after chemical dosing in a 24-well plate.ATG_M_06_TRANS is one of 30 assay component(s) measured or calculated from the ATG_TRANS assay. It is designed to make measurements of mRNA induction, a form of inducible reporter, as detected with fluorescence intensity signals by Reverse transcription polymerase chain reaction (RT-PCR) and Capillary electrophoresis technology.Data from the assay component ATG_M_06_TRANS was analyzed into 1 assay endpoint. This assay endpoint, ATG_M_06_TRANS, was analyzed in the positive analysis fitting direction relative to DMSO as the negative control and baseline of activity. Using a type of inducible reporter, measures of mRNA for gain-of-signal activity can be used to understand the background control at the transcription factor-level as they relate to the gene . Furthermore, this assay endpoint can be referred to as a secondary readout, because this assay has produced multiple assay endpoints where this one serves a background control function. To generalize the intended target to other relatable targets, this assay endpoint is annotated to the background measurement intended target family, where the subfamily is internal marker.
Human liver HepG2 cells are transiently transfected with multiple reporter transcription units (MRTUs) in 6-well plates using FuGene 6 reagent (Roche; 3 ml FuGene/1 mg DNA). The MRTU constructs are regulated by a cis-regulating element (promoter). […] A major difference between the CIS and TRANS system is that in CIS activities of endogenous TFs are measured, whereas the TRANS assay evaluates changes in activities of exogenous, chimeric NR-Gal4 proteins. […] At the end of 24 hour incubation, total RNA was isolated using TriZol reagent (Invitrogen). The isolated RNA is then reverse-transcribed using oligo(dT) primer and Mo-MLV reverse transcriptase (Invitrogen) with DNAse I (Ambion) treatment for 30 min. The one-tenth of the produced cDNA was amplified by PCR using Taq DNA polymerase (Invitrogen) and two reporter sequence-specific primers. The PCR products were fluorescently labeled by primer extension with 6-arboxyfluorescein (6-FAM) 5'-labeled reporter sequence-specific primer (2 min at 95 C, 20 s at 68 C and 10 min at 72 C) and these products were digested with 5U of HpaI (New England Biolabs) for 2h at 37 C. The fragments were purified using Qiaquick PCR columns (Qiagen), analyzed on an ABI 3130xL genetic analyzer (Applied Biosystems) with peak positions identified by using a set of X-rhodamine (ROX)-labeled MapMarker1000 molecular weight standards (BioVentures). The raw capillary electrophoresis data was processed using Attagraph software (Attagene).
Consider `O=c1cc[nH]cc1`, for which the compound was classed as inactive. For the compound `c1ccc(OCCOc2ccccc2)cc1`, the call was inactive. For `C#C[C@]1(O)CC[C@H]2[C@@H]3CCc4cc(O)ccc4[C@H]3CC[C@@]21C`, the compound was called inactive. For `CN1CCc2cccc3c2[C@H]1Cc1ccc(O)c(O)c1-3`, the outcome was inactive. As for `NCCN1CCNCC1`, the result was inactive.

For the compound `CC1=C(C=O)C(C)(C)CCC1`, the result was inactive. As for `Nc1ccn([C@H]2CC[C@@H](CO)O2)c(=O)n1`, the call was inactive. For the compound `CC(C)COC(=O)c1ccccc1`, the compound was classed as inactive.

As for `CCCCCCCCCOS(=O)(=O)O`, the call was inactive. Under `C=C(C)C(=O)OCCOCCOC(=O)C(=C)C` stands “inactive”; under `c1coc(CNc2ncnc3nc[nH]c23)c1`, “inactive”. As for `NC(=O)NC(N)=O`, the outcome was inactive.

As for `Brc1cc(Br)cc(Br)c1`, the result was inactive. In the case of `Cc1ccccc1S`, the call was inactive. As to `CCCOC(=O)CC`, the compound was classed as inactive. On to `CCC(C)(C)c1cc(O)c(C(C)(C)CC)cc1O`, for which the outcome was inactive.

`C1=COCCC1`: the compound was classed as inactive. In the case of `CCCCCCCCSCc1cc(C)c(O)c(CSCCCCCCCC)c1`, the compound was classed as inactive.

For the compound `CC(C)COC(=O)c1ccccc1O`, the call was inactive. In the case of `CCOC(=O)CC1(C)OCC(C)O1` (stereo not given), the outcome was inactive. As for `C=C1CC[C@H]2O[C@]2(C)CC[C@@H]2[C@@H]1CC2(C)C`, the result was inactive. On to `C1CCCNCC1`, for which the call was inactive. For `CC(=O)c1ccc(O)cc1`, the compound was classed as inactive.

In the case of `C1COCO1`, the compound was classed as inactive. Consider `CCO[Si](CC)(OCC)OCC`, for which the call was inactive.

Regarding `CCCCCCCCCCCCCCCCCC(=O)OCCCCCCCCCCCCCC(C)C`, the compound was classed as inactive.

For the compound `CC1=CC[C@@H]2C[C@H]1C2(C)C`, the outcome was inactive. Under `CCC=C(C)C=O` stands “inactive”; under `CC(=O)CCc1ccc(O)cc1`, “inactive”. Take `Cc1cccc(O)c1`: the result was inactive. `CCCO[Si](OCCC)(OCCC)OCCC`: the compound was classed as inactive. For `CC(C)(CO)CO`, the result was inactive. As to `CCc1cccc(O)c1`, the compound was called inactive.

For `CC12CCC(C1)C(C)(C)C2O` (stereo not given), the result was inactive. Under `Cc1ccc(C(C)(C)O)cc1` stands “inactive”. For `COc1cc(OC)c2ccc(=O)oc2c1`, the call was inactive.

Take `CC(CCO)CC(C)(C)C` (stereo not given): the compound was called inactive. Under `C=CC(O)CCCCC` (stereo not given) stands “inactive”. In the case of `CC/C(=C(\c1ccccc1)c1ccc(OCCN(C)C)cc1)c1ccccc1`, the outcome was inactive. `C[C@]12CC[C@@H]3c4ccc(O)cc4CC[C@H]3[C@@H]1CC[C@@H]2O`: the compound was classed as inactive.
